# According to publication PMC8384837, “Expanding the binding specificity for RNA recognition by a PUF domain”:
# Numbering of substitutions follows the chain as printed.
# Columns and labels:
# Test in all cases: yeast three-hybrid, YBZ-1, SC-Leu-His + 0.5 mM 3-AT, 4 days
# Settings in all cases: tags: N-Gal4 AD-HA kept; label: inside an RPR1-promoter hybrid RNA with tandem MS2 sites; ssRNA
# PUM1 PUF domain R4-INC = PUM1 PUF domain R4-INC (Homo sapiens, UniProt Q14671 828-1176, N971I;H972N;Q975C)
# Summary of the method: (§1)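 Matching RNA elements and Pumilio-1 PUF domain libraries, randomized at the three base-contacting residues of every repeat, were co-expressed from a centromeric plasmid in strain YBZ-1 (LexA–MS2 coat fusion, HIS3 reporter). The repeat regions were PCR-amplified and Illumina-sequenced from cells grown four days on SC-Leu (input) or SC-Leu-His + 0.5 mM 3-AT (selection). The interaction score is the log change in variant frequency from input to selection. It is computed in log2, with a pseudocount of 1 for absent variants.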
# PUM1 PUF domain R3-MFG = PUM1 PUF domain R3-MFG (Homo sapiens, UniProt Q14671 828-1176, C935M;R936F;Q939G)
# Summary of the method: as §1
# PUM1 PUF domain R3-YRV = PUM1 PUF domain R3-YRV (Homo sapiens, UniProt Q14671 828-1176, C935Y;Q939V)
# Summary of the method: as §1
# PUM1 PUF domain R3-FCR = PUM1 PUF domain R3-FCR (Homo sapiens, UniProt Q14671 828-1176, C935F;R936C;Q939R)
# Summary of the method: as §1
# PUM1 PUF domain R1-KCR = PUM1 PUF domain R1-KCR (Homo sapiens, UniProt Q14671 828-1176, S863K;R864C;Q867R)
# Summary of the method: as §1
# PUM1 PUF domain R1-RYE = PUM1 PUF domain R1-RYE (Homo sapiens, UniProt Q14671 828-1176, S863R;R864Y;Q867E)
# Summary of the method: as §1
# PUM1 PUF domain R1-KDR = PUM1 PUF domain R1-KDR (Homo sapiens, UniProt Q14671 828-1176, S863K;R864D;Q867R)
# Summary of the method: as §1
# PUM1 PUF domain R7-LTV = PUM1 PUF domain R7-LTV (Homo sapiens, UniProt Q14671 828-1176, S1079L;N1080T;E1083V)
# Chain of PUM1 PUF domain R7-LTV (Q14671 828-1176 S1079L/N1080T/E1083V): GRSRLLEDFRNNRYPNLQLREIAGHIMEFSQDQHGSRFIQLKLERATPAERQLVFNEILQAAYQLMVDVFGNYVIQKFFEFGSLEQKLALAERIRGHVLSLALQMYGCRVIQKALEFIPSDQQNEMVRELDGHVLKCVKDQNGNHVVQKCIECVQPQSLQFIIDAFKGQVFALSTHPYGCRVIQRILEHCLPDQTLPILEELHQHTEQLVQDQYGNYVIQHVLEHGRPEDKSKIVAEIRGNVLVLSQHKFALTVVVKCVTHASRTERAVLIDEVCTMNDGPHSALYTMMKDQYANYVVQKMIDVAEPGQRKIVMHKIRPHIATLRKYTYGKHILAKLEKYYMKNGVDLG
# Summary of the method: as §1
# PUM1 PUF domain R6-NRR = molecular target: T1, PUM1 PUF domain R6-NRR (Homo sapiens, UniProt Q14671 828-1176, Y1044R;Q1047R)
# T1 sequence: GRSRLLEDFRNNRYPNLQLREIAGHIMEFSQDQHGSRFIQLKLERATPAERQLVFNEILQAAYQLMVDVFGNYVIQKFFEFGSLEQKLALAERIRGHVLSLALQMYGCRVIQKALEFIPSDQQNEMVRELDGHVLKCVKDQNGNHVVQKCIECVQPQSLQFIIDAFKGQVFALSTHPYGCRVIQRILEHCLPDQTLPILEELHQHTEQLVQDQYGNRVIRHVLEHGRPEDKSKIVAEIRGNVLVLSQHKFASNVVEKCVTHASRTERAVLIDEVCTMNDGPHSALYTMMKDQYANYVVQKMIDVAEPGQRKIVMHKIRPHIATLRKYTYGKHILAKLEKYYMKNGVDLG
# Summary of the method: as §1
# PUM1 PUF domain R3-LWK = PUM1 PUF domain R3-LWK (Homo sapiens, UniProt Q14671 828-1176, C935L;R936W;Q939K)
# Summary of the method: as §1
# PUM1 PUF domain R6-FYM = molecular target: T2, PUM1 PUF domain R6-FYM (Homo sapiens, UniProt Q14671 828-1176, N1043F;Q1047M)
# T2 sequence: T1 sequence with N216F, R217Y, R220M
# Summary of the method: as §1
# PUM1 PUF domain R3-VRN = PUM1 PUF domain R3-VRN (Homo sapiens, UniProt Q14671 828-1176, C935V;Q939N)
# Summary of the method: as §1
# PUM1 PUF domain R5-GKC = PUM1 PUF domain R5-GKC (Homo sapiens, UniProt Q14671 828-1176, C1007G;R1008K;Q1011C)
# Summary of the method: as §1
# PUM1 PUF domain R3-DFA = PUM1 PUF domain R3-DFA (Homo sapiens, UniProt Q14671 828-1176, C935D;R936F;Q939A)
# Summary of the method: as §1
# PUM1 PUF domain R5-GFI = PUM1 PUF domain R5-GFI (Homo sapiens, UniProt Q14671 828-1176, C1007G;R1008F;Q1011I)
# Summary of the method: as §1
# PUM1 PUF domain R5-RQD = PUM1 PUF domain R5-RQD (Homo sapiens, UniProt Q14671 828-1176, C1007R;R1008Q;Q1011D)
# Summary of the method: as §1
# PUM1 PUF domain R5-KAC = PUM1 PUF domain R5-KAC (Homo sapiens, UniProt Q14671 828-1176, C1007K;R1008A;Q1011C)
# Summary of the method: as §1
# PUM1 PUF domain R5-KLC = PUM1 PUF domain R5-KLC (Homo sapiens, UniProt Q14671 828-1176, C1007K;R1008L;Q1011C)
# Summary of the method: as §1
# PUM1 PUF domain R5-LWR = PUM1 PUF domain R5-LWR (Homo sapiens, UniProt Q14671 828-1176, C1007L;R1008W;Q1011R)
# Summary of the method: as §1
# PUM1 PUF domain R5-NSD = PUM1 PUF domain R5-NSD (Homo sapiens, UniProt Q14671 828-1176, C1007N;R1008S;Q1011D)
# Summary of the method: as §1
sequence,measurement,setting,value
GGCUAGAACUAGUGGAUCCCCCGGCGCCCGGCGGCUCGAGCCCGGGUAAGUGUAUAUAGUCUGCAUGCCGCCGGGCGCCAUGCCUGCAGGUCGACUCUAGAAAACAUG,binding signal,PUM1 PUF domain R4-INC,4.14 log2 enrichment (interaction score)
GGCUAGAACUAGUGGAUCCCCCGGCGCCCGGCGGCUCGAGCCCGGGUAAGUGUAAGUAGUCUGCAUGCCGCCGGGCGCCAUGCCUGCAGGUCGACUCUAGAAAACAUG,binding signal,PUM1 PUF domain R3-MFG,5.73 log2 enrichment (interaction score)
same,binding signal,PUM1 PUF domain R3-YRV,4.59 log2 enrichment (interaction score)
same,binding signal,PUM1 PUF domain R3-FCR,5.77 log2 enrichment (interaction score)
GGCUAGAACUAGUGGAUCCCCCGGCGCCCGGCGGCUCGAGCCCGGGUAAGUGUAAAUCGUCUGCAUGCCGCCGGGCGCCAUGCCUGCAGGUCGACUCUAGAAAACAUG,binding signal,PUM1 PUF domain R1-KCR,7.51 log2 enrichment (interaction score)
same,binding signal,PUM1 PUF domain R1-RYE,1.44 log2 enrichment (interaction score)
same,binding signal,PUM1 PUF domain R1-KDR,3.98 log2 enrichment (interaction score)
GGCUAGAACUAGUGGAUCCCCCGGCGCCCGGCGGCUCGAGCCCGGGUAAGUUUAAAUAGUCUGCAUGCCGCCGGGCGCCAUGCCUGCAGGUCGACUCUAGAAAACAUG,binding signal,PUM1 PUF domain R7-LTV,4.94 log2 enrichment (interaction score)
GGCUAGAACUAGUGGAUCCCCCGGCGCCCGGCGGCUCGAGCCCGGGUAAGUGCAAAUAGUCUGCAUGCCGCCGGGCGCCAUGCCUGCAGGUCGACUCUAGAAAACAUG,binding signal,PUM1 PUF domain R6-NRR,4.48 log2 enrichment (interaction score)
GGCUAGAACUAGUGGAUCCCCCGGCGCCCGGCGGCUCGAGCCCGGGUAAGUGUAAAUAGUCUGCAUGCCGCCGGGCGCCAUGCCUGCAGGUCGACUCUAGAAAACAUG,binding signal,PUM1 PUF domain R3-LWK,3.42 log2 enrichment (interaction score)
same,binding signal,PUM1 PUF domain R6-FYM,2.99 log2 enrichment (interaction score)
same,binding signal,PUM1 PUF domain R3-MFG,2.43 log2 enrichment (interaction score)
same,binding signal,PUM1 PUF domain R3-YRV,0.2 log2 enrichment (interaction score)
same,binding signal,PUM1 PUF domain R3-VRN,3.59 log2 enrichment (interaction score)
same,binding signal,PUM1 PUF domain R5-GKC,0.78 log2 enrichment (interaction score)
same,binding signal,PUM1 PUF domain R3-DFA,6.17 log2 enrichment (interaction score)
same,binding signal,PUM1 PUF domain R5-GFI,6.14 log2 enrichment (interaction score)
same,binding signal,PUM1 PUF domain R6-NRR,4.3 log2 enrichment (interaction score)
GGCUAGAACUAGUGGAUCCCCCGGCGCCCGGCGGCUCGAGCCCGGGUAAGUGUAAUUAGUCUGCAUGCCGCCGGGCGCCAUGCCUGCAGGUCGACUCUAGAAAACAUG,binding signal,PUM1 PUF domain R3-LWK,5.28 log2 enrichment (interaction score)
same,binding signal,PUM1 PUF domain R3-MFG,4.71 log2 enrichment (interaction score)
same,binding signal,PUM1 PUF domain R3-YRV,0.78 log2 enrichment (interaction score)
same,binding signal,PUM1 PUF domain R3-FCR,1.6 log2 enrichment (interaction score)
GGCUAGAACUAGUGGAUCCCCCGGCGCCCGGCGGCUCGAGCCCGGGUAAGUGUAAAUGGUCUGCAUGCCGCCGGGCGCCAUGCCUGCAGGUCGACUCUAGAAAACAUG,binding signal,PUM1 PUF domain R1-KCR,2.46 log2 enrichment (interaction score)
GGCUAGAACUAGUGGAUCCCCCGGCGCCCGGCGGCUCGAGCCCGGGUAAGUGUAAAUUGUCUGCAUGCCGCCGGGCGCCAUGCCUGCAGGUCGACUCUAGAAAACAUG,binding signal,PUM1 PUF domain R1-KCR,5.43 log2 enrichment (interaction score)
same,binding signal,PUM1 PUF domain R1-RYE,2.61 log2 enrichment (interaction score)
GGCUAGAACUAGUGGAUCCCCCGGCGCCCGGCGGCUCGAGCCCGGGUAAGUGUCAAUAGUCUGCAUGCCGCCGGGCGCCAUGCCUGCAGGUCGACUCUAGAAAACAUG,binding signal,PUM1 PUF domain R5-RQD,3.67 log2 enrichment (interaction score)
same,binding signal,PUM1 PUF domain R5-KAC,4.63 log2 enrichment (interaction score)
same,binding signal,PUM1 PUF domain R5-KLC,2.5 log2 enrichment (interaction score)
same,binding signal,PUM1 PUF domain R5-LWR,3.23 log2 enrichment (interaction score)
same,binding signal,PUM1 PUF domain R5-GKC,2.56 log2 enrichment (interaction score)
GGCUAGAACUAGUGGAUCCCCCGGCGCCCGGCGGCUCGAGCCCGGGUAAGUGUUAAUAGUCUGCAUGCCGCCGGGCGCCAUGCCUGCAGGUCGACUCUAGAAAACAUG,binding signal,PUM1 PUF domain R5-KAC,3.67 log2 enrichment (interaction score)
same,binding signal,PUM1 PUF domain R5-NSD,4.22 log2 enrichment (interaction score)
